Assay outcomes: PubChem, National Center for Advancing Translational Sciences (NCATS)
12-hLO inh – 12-hLO (ALOX12) enzyme inhibition. P18054. purified 12-hLO, xylenol orange hydroperoxide absorbance. Potency, µM (series often up to 57.1 µM), without a hit: at the top dose activity change, negative = inhibition, most hits filed as inhibitors. 150,000 tested, 0.12% active. AID 1452; also: potency is read from the fitted curve at half-maximal effect; nearly all actives have a fitted effect of over 55% in size
Target sequence (P18054 whole entry, looked up): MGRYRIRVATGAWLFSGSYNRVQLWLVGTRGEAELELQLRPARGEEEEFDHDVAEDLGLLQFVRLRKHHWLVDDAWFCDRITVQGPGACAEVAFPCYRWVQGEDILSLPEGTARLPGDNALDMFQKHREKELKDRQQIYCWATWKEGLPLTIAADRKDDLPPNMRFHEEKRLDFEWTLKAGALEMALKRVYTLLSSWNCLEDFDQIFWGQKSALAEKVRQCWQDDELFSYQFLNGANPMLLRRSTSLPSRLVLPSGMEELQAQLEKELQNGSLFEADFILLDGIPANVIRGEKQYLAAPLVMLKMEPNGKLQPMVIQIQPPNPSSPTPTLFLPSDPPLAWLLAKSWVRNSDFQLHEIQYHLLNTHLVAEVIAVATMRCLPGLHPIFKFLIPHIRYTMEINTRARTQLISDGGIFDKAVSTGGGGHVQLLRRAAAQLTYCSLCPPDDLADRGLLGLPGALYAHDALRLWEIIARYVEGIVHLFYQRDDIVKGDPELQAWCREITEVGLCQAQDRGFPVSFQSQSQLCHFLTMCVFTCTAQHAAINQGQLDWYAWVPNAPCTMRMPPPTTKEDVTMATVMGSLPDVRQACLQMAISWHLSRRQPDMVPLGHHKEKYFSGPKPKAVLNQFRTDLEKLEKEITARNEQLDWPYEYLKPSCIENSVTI
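Xylenol orange chromogenic assay: hydroperoxide from 12hLO oxidises Fe(II), giving red-shifted Fe(III)-XO absorbance. Conditions: 150 nM enzyme, 40 uM arachidonic acid, 25 mM Hepes pH 7.0, 0.01% Triton X-100, 30 min, room temperature.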
PNC assembly inh – blocks assembly of the perinucleolar compartment; PC3M PTB-GFP, PNC prevalence imaging, 16 h; hits give low values; activity change (PNC), negative = inhibition, % at 10 µM; 140,000 tested, 3.1% active; AID 2417;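 active = readout at or below -70, meaning at least 70% loss of cells showing the perinucleolar compartment, a nuclear body marking cancer cells; inconclusive = readout between -30 and a set limit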;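 also: plate controls were DMSO wells for no effect and camptothecin positive control wells for full effect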
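Read-out is percentage of cells bearing a perinucleolar compartment, from automated 20x imaging of fixed, Hoechst-stained PC3M PTB-GFP cells. Cells were seeded 4 h, then exposed 16 h to compound (23 nl of library stock) in duplicate plates.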
15-hLO-2 inh – 15-hLO-2 (ALOX15B) enzyme inhibition; purified 15hLO-2, xylenol orange hydroperoxide absorbance; 110,000 tested, 0.56% active; Potency, µM (doses to about 57.1 µM), inactives show at the top dose activity change, negative = inhibition, usual class: inhibitors; AID 881; also: potency is read from the fitted curve at half-maximal effect; nearly all actives have a fitted effect of over 60% in size
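Read-out: hydroperoxide product oxidises ferrous iron, measured as xylenol orange complex via the 573-to-405 nm absorbance ratio after 30 min. Reaction: 50 nM enzyme, 15 min compound preincubation, 45 uM arachidonic acid, 90 min RT, Hepes pH 7.5 with Triton X-100.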
* hit, by the source's call; ? = inconclusive; / = not tested or not shown; ! = a repeat was not active; [ ] = remark or other dose. Hits are enriched below; roughly 3.2% of the tested compounds scored in any of these assays. Unless noted, calls follow the shape of the dose curve; as a rule, active = well fitted curve in the direction sought with a large enough effect; inconclusive = small, poorly fitted or top-dose-only effect, or another doubt; inactive = no such curve, though single readings can be large; an effect the other way counts as inactive or inconclusive. Unless noted, % is scaled to controls: 0 for no effect and ±100 for the full control effect.

SMILES	12-hLO inh	PNC assembly inh	15-hLO-2 inh
CCN(CC)c1ccc(-c2nnc(SCC(=O)Nc3ccccc3C#N)n2-c2ccccc2)cc1	3.0%	54.7	-12.8%
CC(=O)N/C(=C/c1ccc2c(c1)OCO2)C(=O)Nc1ccccc1	-2.0%	31.9	/
CCCCCCCCCCCCCCCC[n+]1cccc(C(=O)N(CC)CC)c1	0.4%	?	/
CCCS(=O)(=O)n1nc(-c2ccc(Br)cc2)cc1N	-3.9%	-119.3*	/
CCOC(=O)N1CCN(C(=O)c2ccc(-n3c(=S)[nH]c4ccccc4c3=O)cc2)CC1	3.4%	121.7	/
CC1(C)CC2C1CC[C@]1(C)CCC3C(C(=O)O)CC(=O)O[C@]32C1 (stereo partly specified)	-0.4%	/	71.5%
CSc1nc(-c2ccco2)cc(-c2ccccc2)c1C#N	-6.7%	-27.3	-22.8%
O=C(NCc1ccncc1)/C(=C\c1ccc(F)cc1)NC(=O)c1ccccc1	1.3%	31.4	/
Cc1cc(SC(C)C(=O)Nc2ncc(Cl)cc2Cl)nc2ccccc12 (stereo unspecified)	2.1%	-92.0*	/
O=C(COc1ccccc1)N1CCc2ccccc21	3.5%	-82.0*	/
COc1ccc(NC(=O)C(NC(=O)CC2NC(=O)NC2=O)c2ccccc2)cc1 (stereo unspecified)	-4.0%	-115.1*	/
CCOc1ccc(C2CC(c3ccccc3C)n3nc(N)nc3N2)cc1 (stereo unspecified)	2.8%	-10.3	3.1%
CCN(CC)c1ccc(NC2=C(Cl)C(=O)c3ccccc3C2=O)cc1	-7.8%	?	/
Cc1c(NC(=O)C2CCCO2)cccc1[N+](=O)[O-] (stereo unspecified)	-6.3%	-85.1*	/
CCO/C=C/C(O)(CNC(=O)c1ccc(C(C)(C)C)cc1)C(F)(F)F (stereo unspecified)	-7.1%	-10.9	/
Cc1ccc(-n2c(=O)c3sccc3n(Cc3cc(=O)n4ccccc4n3)c2=O)cc1F	-5.9%	-6.1	/
Cc1nn(-c2ccccc2)c(C)c1NC(=O)COc1ccc(F)cc1Cl	-0.1%	-102.4*	/
C=CCN1c2ccccc2[C@]23C[C@@H](C(=O)OC)N(S(=O)(=O)c4cccs4)C2=NC(C(=O)OC)=C(C(=O)OC)[C@H]13	-2.0%[11.4 µM]	/	/
Cc1cc(C)nc(SCc2nnc(SCC(=O)Nc3nccs3)n2C)n1	3.6%	-100.0*	/
CN(CCc1ccccn1)c1ccc2c(c1)Cc1ccccc1-2	-1.9%[11.4 µM]	/	-18.9%[11.4 µM]
COc1ccc(NC(=O)C(c2ccccc2)N(C)C(=O)c2ccc(=O)[nH]c2)cc1 (stereo unspecified)	-0.1%	?	/
COc1cc(C)ccc1OCCOc1c(Cl)cc(Cl)cc1Cl	-9.2%	?	13.9%
O=C(O)c1cccc(N2C(=O)c3cccnc3C2=O)c1	-10.8%	-100.3*	11.6%
CCc1ccc(-c2nc(C(N)=O)c3[nH]c(=O)n(-c4ccccc4OC)c3n2)cc1	-2.6%	-105.8*	-1.5%
Cc1c(C(=O)OCCOC(C)C)[nH]c2c1C(=O)CC(c1ccco1)C2 (stereo unspecified)	-2.9%	-91.3*	/
SMILES	12-hLO inh	PNC assembly inh	15-hLO-2 inh
COc1cc(C)ccc1OCCCCN1CC(C)OC(C)C1 (stereo unspecified)	-0.4%	34.9	-5.1%
CC(=O)O[C@H]1C[C@H]2CC[C@@H]3[C@H]4C[C@@H]([N+]5(C)CCCCC5)[C@@H](OC(C)=O)[C@]4(C)CC[C@@H]3[C@@]2(C)C[C@@H]1[N+]1(C)CCCCC1	-1.3%	/	13.0%
CN(C)c1ccc(-c2nc(NCc3cccnc3)c3ccccc3n2)cc1	0.3%	/	33.9%
COC(=O)[C@@]1(Cc2ccc(F)cc2)[C@H]2c3cc(C(=O)N4CCCC4)n(CCc4ccccn4)c3C[C@H]2CN1C(=O)c1ccccc1	-0.9%	-96.9*	19.4%
C=CCn1c(SCCCc2ccccc2)nc2c1c(=O)[nH]c(=O)n2C	-4.5%	-11.4	/
ClCCl	-1.8%	/	-0.2%
N#C/C(=N\O)c1nc(-c2ccccc2)cs1	-9.2%	-126.9*!	-18.2%
CCN=C1SC(C(=O)Nc2cccc(C(=O)O)c2)CC(=O)N1CC (stereo unspecified)	-0.8%	37.7	32.5%
COC(=O)[C@@]1(Cc2ccc(OC)cc2)[C@H]2c3cc(C(=O)N(C)C)n(Cc4ccccc4)c3C[C@H]2CN1C(=O)c1ccccc1	-4.7%	/	-7.4%
Nc1ccc2c(c1)C(=O)c1ccccc1C2=O	-1.8%	/	-6.5%
COc1ccccc1NC(=O)CN1CCN(CC(=O)Nc2ccc3c(c2)OCCO3)CC1	-3.3%	9.1	-5.9%
O=C(O)c1cccc(Oc2ccccc2[N+](=O)[O-])c1	-1.8%	-116.4*	/
COc1ccc(-c2cc(-c3ccc(OC)cc3)c(C#N)c(SC)n2)cc1	3.2%	-100.0*	/
CC(C)(C)N1C(=O)Cc2c1nc(N)c1c(N)nc(N3CCCCC3CO)c(C#N)c21 (stereo unspecified)	?	-16.3	25.1µM*
CC1(C)CC(NC(=O)CC2CCCCC2)CC(C)(C)N1	-2.9%	-4.2	-1.4%
CCCCNC(=S)Nc1ccc2cn[nH]c2c1	-5.6%	-83.7*	/
O=C(CNC(=O)c1ccc(F)cc1)N/N=C/c1cc(Br)ccc1OCc1ccccc1	-2.4%	19.3	/
N#Cc1ccc(C(c2nnnn2C2CCCC2)N2CCC(Cc3ccccc3)CC2)cc1 (stereo unspecified)	3.9%	52.2	1.3%
CCn1c(Cc2cccc3ccccc23)nnc1SCC(=O)Nc1nccs1	-2.3%	-100.0*	/
N#C/C(=C\c1cn(Cc2ccc(C#N)cc2)c2ccccc12)C(=O)NCc1cccs1	3.3%	-116.4*	/
Cc1nnc(SC(C)C(=O)Nc2ncc(Cl)cc2Cl)n1Cc1ccccc1 (stereo unspecified)	-6.9%	-3.8	21.0%
Cc1ccc(C)n1N1C(=O)/C(=C\c2ccc(Cl)cc2)SC1=S	-9.1%	72.1	?
Cc1c(-c2ccccc2)oc2c(C(=O)N3CCN(c4ccc([N+](=O)[O-])cc4)CC3)cccc2c1=O	-2.8%	8.1	/
Cc1cc(C(=O)CCC(=O)N2CCN(S(=O)(=O)c3cccs3)CC2)c(C)s1	-4.7%	-99.5*	-2.8%
COc1ccccc1CN1CC(C(=O)N2CCN(c3ccc(F)cc3)CC2)CC1=O (stereo unspecified)	-3.0%	-98.5*	5.9%
SMILES	12-hLO inh	PNC assembly inh	15-hLO-2 inh
COc1ccc2c(c1)-c1ccccc1S(=O)(=O)N2C(C)=O	3.4%	-114.2*	-4.4%
CCOC(N)=O	2.3%	/	5.2%
CCC1(C)Cc2ccccc2-c2c1c(=O)n(-c1ccc(C)cc1)c1nnnn21 (stereo unspecified)	4.1%	21.6	6.0%
COc1ccc(N=C2SC(CC(=O)Nc3ccc(F)cc3)C(=O)N2Cc2ccco2)cc1 (stereo unspecified)	-2.2%	-6.4	/
O=c1cnc2cnc(N3CCOCC3)nc2n1CCc1ccccc1	/	/	1.5%
O=C(Nc1ccon1)c1cc2ccccc2oc1=O	7.2%	?	-24.2%
